# Source: PubChem BioAssay
# The sample as a whole holds a higher share of hits than the screen did.
# ST2 inh – inhibitors of human ST2 (IL1RL1) binding to IL-33; AlphaLISA ST2-Fc/biotin-IL-33 interaction, 1 h; hit rate 2.3% among 78,000; inhibition, % for hits at 17 µM; Q01638; in the data active = inhibition above about 30%
# Target sequence (Q01638 whole entry, looked up): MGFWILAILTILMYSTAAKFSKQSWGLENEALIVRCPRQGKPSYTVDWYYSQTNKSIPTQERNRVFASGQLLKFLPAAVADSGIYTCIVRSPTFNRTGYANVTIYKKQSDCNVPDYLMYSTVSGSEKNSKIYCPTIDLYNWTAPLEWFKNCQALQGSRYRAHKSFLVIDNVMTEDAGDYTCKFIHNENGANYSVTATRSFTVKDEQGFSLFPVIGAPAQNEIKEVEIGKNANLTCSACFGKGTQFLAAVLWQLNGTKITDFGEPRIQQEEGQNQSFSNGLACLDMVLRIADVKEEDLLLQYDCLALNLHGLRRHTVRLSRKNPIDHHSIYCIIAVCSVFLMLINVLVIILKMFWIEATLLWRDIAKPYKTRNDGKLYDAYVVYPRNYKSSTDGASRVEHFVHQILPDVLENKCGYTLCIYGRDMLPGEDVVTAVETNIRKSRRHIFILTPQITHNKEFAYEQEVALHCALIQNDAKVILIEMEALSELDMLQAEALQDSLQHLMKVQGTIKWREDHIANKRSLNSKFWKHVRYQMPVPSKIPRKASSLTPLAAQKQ
# An asterisk follows results filed as active; i = inactive; ! = a repeat was not active.
SMILES,ST2 inh
CCn1cc(C(=O)NCCOC)c2cc(OC)c(OC)cc2c1=O,i
CC(=O)N(C1=C(NC2CCCCC2)C(=O)c2ccccc2C1=O)c1ccc(F)c(F)c1,45.0%*
COc1ccc(Nc2cc(C)nc3c(C)c(C)ccc23)cc1,i
CC(=O)Nc1ccc(CN2CCN(c3ccccc3)CC2)cc1,i
COc1ccc2c(c1)OC1(C)CC2/C(=C(\C)O)C(=O)N1 (stereo not drawn),i
COc1ccc(C=C2C(=O)OC(C)(C(C)(C)C)OC2=O)cc1OC (stereo not drawn),i
Cc1cc(Nc2ccc(Br)cc2)n2ncnc2n1,i
Cc1ccc2oc(-c3cc(N)ccc3O)nc2c1,45.0%*
CN(C)CCCn1c(-c2ccc([N+](=O)[O-])cc2)csc1=Nc1ccccc1,51.0%*
COc1ccc(CNC(=O)c2cc(-c3ccc4c(c3)OCO4)on2)cc1,i
COCC(=O)N1Cc2c(ncn2Cc2ccc(OC)cc2)C[C@H]1C(=O)OC,68.0%*
CCOC(=O)C1(CCc2ccccc2)CCCN(C(=O)C2=CCCC2)C1 (stereo not drawn),i
N#C/C(=C\c1cccc(Br)c1)c1nc2ccccc2[nH]1,i
COc1ccccc1N=c1oc2ccccc2cc1C(=O)Nc1ccccc1,41.0%*
Cc1ccc(NC(=O)CC(C)C)c([N+](=O)[O-])c1,i
O=C(C1CNCCN1C(=O)CCc1cc(Cl)no1)N1CCOCC1 (stereo not drawn),i
COc1ccc(CN2CCCC(CO)(Cc3ccccc3F)C2)c(F)c1 (stereo not drawn),i
CCCn1cnc2c1CN(C(=O)CCC(=O)O)[C@H](C(=O)OC)C2,i
COc1ccc(CNC(=O)C[C@@H]2C[C@@H](C(C)C)[C@H](CNC(=O)c3ccc(C#N)cc3)C=C2C)cc1,i
COc1ccccc1CNC(=O)CN(c1cc(C)cc(C)c1)S(C)(=O)=O,i
CC(C)Cn1c(CN(C)Cc2ncc[nH]2)nc2ccccc21,i
Cc1ccc(CNS(=O)(=O)c2cc(Br)cc3c2N(C(=O)C2CC2)CC3)cc1,i
CC(C)C(C(=O)NC1CCCCC1)N1C(=O)c2ccccc2C1=O (stereo not drawn),i
Cc1ccc(-c2cc(C(=O)O)c3cc4c(C(=O)O)cc(-c5ccc(C)o5)nc4cc3n2)o1,91.0%*
CN1C[C@@H](NC(=O)NCc2ccccc2)C[C@H]1c1nc(-c2ccccc2)no1,i
SMILES,ST2 inh
CCOc1ccc(NS(=O)(=O)c2ccc3[nH]c(=O)sc3c2)cc1,i
Cc1cccc2oc(-c3cc(N=Cc4ccc([N+](=O)[O-])cc4)ccc3O)nc12,30.0%*
CCCc1cc(-c2cc(NC3CCNCC3)nc3[nH]ccc23)nc(C)n1,38.0%*
Cc1ccccc1-c1nc2cc(N=Cc3cc([N+](=O)[O-])ccc3O)ccc2o1,i
O=C1c2ccccc2C(=O)c2c1nc1n2CCOC1,i
O=[N+]([O-])c1cccnc1NCc1ccccc1,39.0%*
O=C(CCC(=O)NC1CCCCCC1)NC1CCCCCC1,i
COC(=O)C1=C(C)Nc2ncnn2C1c1cccc(Br)c1 (stereo not drawn),i
COc1ccc(C2C(C#N)=C(N)Oc3cc(C)oc(=O)c32)cc1OCc1ccccc1 (stereo not drawn),32.0%*
O=C(Nc1ccc(Br)cc1)c1cc(-c2ccc(Cl)cc2)on1,i
CC1CCCN(C(=O)C2CCCCC2C(=O)O)C1 (stereo not drawn),i
COc1ccc(CNc2c([N+](=O)[O-])c(=O)oc3ccccc23)cc1,i
COc1cc(OC)cc(C(=O)Nc2nc3c(ccc4ccccc43)s2)c1,i
Cc1cccnc1CC(C)NC(=O)c1ccc(Cn2cnnn2)cc1 (stereo not drawn),i
CCOC(=O)C1C(=O)C=C(c2ccco2)CC1c1cccs1 (stereo not drawn),i
CC1CCC2C(C1)c1sc(=O)[nH]c1SC2(C)C (stereo not drawn),i
CN(C)c1ccc(/C=C2/C(=O)c3ccc(C(=O)O)cc3C2=O)cc1,i
N#CC1=C(N)Oc2nc[nH]c(=O)c2C1c1ccccc1Cl (stereo not drawn),94.0%*
Cc1cccnc1N1CCN(C(=O)[C@@]23CC[C@@](C)(OC2=O)C3(C)C)CC1,i
O=C(O)CSc1nnc(Cc2c[nH]c3ccccc23)n1-c1ccccc1F,i
COc1ccccc1N1CCN(Cc2cc(OC)c(O)c(OC)c2)CC1,i
c1ccc(Cc2nc(CCc3cccnc3)n[nH]2)cc1,i
CCCOc1ccc2oc(=O)c3c(c2c1)CCCN3C(=O)CN(C)c1ccccc1,i
Cc1ccn2c(NC(=O)CC(C)(C)C)c(-c3ccc(F)cc3)nc2c1,i
N#C/C(=C\c1ccc(F)cc1)c1nc(C2CC2)cs1,52.0%*
SMILES,ST2 inh
CC(Cn1cccn1)C(=O)NCc1cccnc1N(C)C (stereo not drawn),i
O=C1CSC(c2cccc(Cl)c2Cl)N1c1ccccn1 (stereo not drawn),i
CC(C)(C)C1CCc2onc(C(=O)NCc3ccc(Cl)cc3)c2C1 (stereo not drawn),i
CN(C)S(=O)(=O)CCNC1CCN(c2ccc3c(c2)OCO3)CC1,i
CCOC(=O)C1(CCOc2ccccc2)CCN(Cc2cccc(C)n2)CC1,83.0%*
O=C(Nc1nnc(N=Cc2ccc(Br)s2)s1)c1cccs1,i
COc1ccc(Nc2cc(C)nc(N3CCN(S(=O)(=O)c4ccc(OC)cc4)CC3)n2)cc1,i
O=[N+]([O-])c1cccc(N=Cc2nc(-c3ccccc3)oc2O)c1,i
Cc1nn(-c2ccccn2)c2c1C(=O)/C(=C\Nc1ccccc1Cl)CC2,31.0%*
N#C/C(=C\c1ccc(-c2ccccc2)o1)C(=O)Nc1cccc2ncccc12,40.0%*
Cc1cccc(NC(=O)c2ccccc2[N+](=O)[O-])c1C,i
Cc1nc(C(C)NC(=O)CN2C[C@@H](C)O[C@@H](C)C2)n[nH]1 (stereo partly drawn),i
CCN(CC)S(=O)(=O)c1ccc(C(=O)Nc2nnc(-c3ccccc3OC)o2)cc1,i
Cc1cc(C)n(C2CCN(Cc3c(CO)cnc(C)c3O)C2)n1 (stereo not drawn),i
CC(C)(C)c1ccnc(N[C@H]2CO[C@H]3[C@@H]2OC[C@@H]3NC(=S)Nc2ccccc2)n1,i
CCOC(=O)C1=C(C)Nc2nc(SC)[nH]c(=O)c2C1c1cccc(F)c1 (stereo not drawn),i
Cc1cccc(C(C(=O)N(C)Cc2snnc2C)N(C)C)c1 (stereo not drawn),i
COc1ccc(C2OCC3C(c4ccc(OC)c(OC)c4)OCC23)cc1OC (stereo not drawn),i
N#Cc1c(N)n(-c2ccc(Cl)cc2)c2nc3ccccc3nc12,i
Cc1cc(C(=O)NC(CCn2cncn2)c2ccccc2)nc(C)n1 (stereo not drawn),i
CN1C(=O)N(Cc2ccccc2)C2(CCN(Cc3ccc(N(C)c4ccccc4)cc3)CC2)C1=O,i
CC(=O)Nc1ccc(OCC(=O)Nc2c(C)cccc2C)cc1,i
CC(C)(C)C(=O)/C=C(N)\C=C\c1ccccc1,37.0%*
Clc1ccc2nc(CSc3nncn3-c3ccccc3)c(Br)n2c1,i
Cc1ccc(-n2ncnc2-c2ccccc2C)cc1Cl,i
COc1ccc(S(=O)(=O)N=C2C=C(Nc3cccc(C)c3)C(=O)c3ccccc32)cc1,79.0%*
CCCN(CCC)CCCNC(=O)c1cc2cc3ccc(OC)cc3nc2o1,i
CCNC(=O)N1CC[C@H]2CC(=O)N(CCN3CCNC3=O)CC[C@H]2C1,i
COc1cc(/C=C2\C(=O)N(c3cccc(C(=O)O)c3)N=C2C)cc([N+](=O)[O-])c1O,i
Cc1ccc(C)c(NC(=O)c2ccccc2Br)c1,i
